Assay outcomes deposited in PubChem BioAssay by National Center for Advancing Translational Sciences (NCATS).
Rows were chosen to be rich in hits. Some 9.2% of all compounds tested hit in one or more screens of this group.
ELG1 genotoxic – genotoxicity induction in ELG1-luciferase HEK293T cells. Potency, µM (titrated, usually from 46 µM), actives largely listed as activators. AID 504466. 330,000 compounds, 1.3% hits. HEK293T ELG1-luciferase reporter, luminescence, 16 h; also: nearly all actives have a fitted effect of over 60% in size
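Cells (2,000/well) expressing the ELG1-luciferase fusion are dosed by pin tool and kept 16 hr at 37 °C, 5% CO2. Signal comes from ONE-Glo luciferase reagent after 30 min at room temperature.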
Rab9 prom act – Rab9 promoter activation; Potency, µM (top dose mostly 9.22 µM), hits mostly activators; 320,000 compounds, 2.8% hits; AID 485297; Huh7 Rab9 promoter-luciferase reporter, luminescence, 24 h; also: nearly all actives have a fitted effect of over 60% in size
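Huh7 cells stably carrying Rab9 promoter–luciferase reporter, plated 1500 cells/well, compound added after 2 h and incubated 24 h at 37 °C; luciferase luminescence then read after 10 min with detection reagent.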
ELG1 DNA repair – ELG1-dependent DNA repair inhibition; HEK293T ELG1-luciferase reporter, luminescence, 16 h; DNA damage induced by 5-fluorouridine; Potency, µM (doses to about 46.1 µM), hits mostly inhibitors; 330,000 compounds, 2.3% hits; also: nearly all actives have a fitted effect of over 55% in size
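Overnight (16 hr) co-exposure of 2,000 cells/well to 5-fluorouridine and compound at 37 °C preceded detection. Luciferase was quantified via ONE-Glo luminescence; loss of signal denotes inhibition.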
FLuc modulator – inhibits or activates purified firefly luciferase, miR-21 counter-screen; P08659; Potency, µM (titrated, usually from 57.5 µM), actives largely listed as inhibitors; AID 588342; purified FLuc, Km substrates, luminescence inhibition; 360,000 compounds, 6.9% hits; also: nearly all actives have a fitted effect of over 55% in size
Target sequence (P08659 whole entry, looked up): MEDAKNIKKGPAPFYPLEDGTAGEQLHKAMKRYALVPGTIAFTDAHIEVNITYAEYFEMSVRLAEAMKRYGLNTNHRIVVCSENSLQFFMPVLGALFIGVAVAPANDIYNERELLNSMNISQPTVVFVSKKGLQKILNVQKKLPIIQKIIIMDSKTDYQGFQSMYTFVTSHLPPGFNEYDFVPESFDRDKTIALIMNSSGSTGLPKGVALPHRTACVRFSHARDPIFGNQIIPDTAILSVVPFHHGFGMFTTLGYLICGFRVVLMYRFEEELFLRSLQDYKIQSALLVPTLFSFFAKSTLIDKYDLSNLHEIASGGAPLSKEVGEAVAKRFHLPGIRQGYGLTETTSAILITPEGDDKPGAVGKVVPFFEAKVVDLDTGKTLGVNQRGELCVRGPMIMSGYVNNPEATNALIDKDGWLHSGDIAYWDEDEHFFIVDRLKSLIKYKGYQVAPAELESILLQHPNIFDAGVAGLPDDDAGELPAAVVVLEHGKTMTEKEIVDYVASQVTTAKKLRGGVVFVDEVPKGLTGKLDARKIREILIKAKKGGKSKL
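Purified P. pyralis luciferase (10nM final) with 10uM D-luciferin and 10uM ATP (Km levels) in 50mM Tris acetate pH 7.5, 10mM Mg acetate, 0.01% Tween-20, 0.05% BSA; qHTS 6-point titration, ~60 µM downward; luminescence read.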
SMN2 splice enh – enhancers of SMN2 splice variant expression; AID 1458; 210,000 compounds, 2.8% hits; HEK293 SMN2-luciferase splicing reporter, luminescence, 30-36 h; Potency, µM (top dose mostly 46.1 µM), actives largely listed as activators; also: nearly all actives have a fitted effect of over 55% in size
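HEK293 cells carry an SMN2 […]–luciferase reporter in which exon 7 inclusion puts luciferase in frame. Cells were plated 10-12 h before compound addition, then incubated 30-36 h at 37C. ONE-Glo luminescence was read; sodium butyrate at 4.5 mM final served as control.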
NPC1 promoter act – activators of NPC1 promoter. Huh7 NPC1 promoter luciferase reporter, 24 h. Potency, µM (titrated, usually from 9.22 µM), actives largely listed as activators. 320,000 compounds, 2.4% hits; also: nearly all actives have a fitted effect of over 60% in size
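NPC1 promoter–luciferase Huh7 cells; 24 h compound; luminescence.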
Large screens that a line does not name were inactive. Calls follow the shape of the dose curve; as a rule, active = well fitted curve in the direction sought with a large enough effect; inconclusive = small, poorly fitted or top-dose-only effect, or another doubt; inactive = no such curve, though single readings can be large; an effect the other way counts as inactive or inconclusive.

COc1cccc(NC(=O)C2=COCCO2)c1	ELG1 genotoxic inconclusive, Rab9 prom act 3.2µM, ELG1 DNA repair inconclusive, FLuc modulator inconclusive, NPC1 promoter act inconclusive (no result: SMN2 splice enh)
O=C(Nc1nnc(S(=O)(=O)N2CCCCCC2)s1)c1ccccc1	Rab9 prom act 4µM, ELG1 DNA repair inconclusive, FLuc modulator 6.7µM, NPC1 promoter act inconclusive (no result: SMN2 splice enh)
CC(C)(C)OC(=O)N1Cc2ccccc2C[C@H]1C(=O)NCC(=O)Nc1ccc2c(c1)OCCO2	ELG1 genotoxic inconclusive, ELG1 DNA repair inconclusive, FLuc modulator 21µM (no result: SMN2 splice enh)
O=C(Nc1nc2ccccc2s1)c1ccccc1[N+](=O)[O-]	ELG1 genotoxic inconclusive, Rab9 prom act inconclusive, ELG1 DNA repair inconclusive, FLuc modulator 16.9µM, NPC1 promoter act inconclusive (no result: SMN2 splice enh)
CCCCCN1C(C(=O)c2ccccc2)=C(NC(=O)c2ccc(OC)cc2)c2ccccc2S1(=O)=O	none (no result: ELG1 genotoxic, Rab9 prom act, ELG1 DNA repair, NPC1 promoter act)
O=C(O)C[C@@H](CNC(=O)COc1ccc2ccc(=O)oc2c1)c1ccc(Cl)cc1	none (no result: SMN2 splice enh)
Cc1cc(=O)n2c(nc3ccccc32)[nH]1	none
COc1ccc2nc(N(Cc3ccccc3)C(=O)CCNC(C)=O)sc2c1	ELG1 genotoxic inconclusive, Rab9 prom act inconclusive, ELG1 DNA repair inconclusive, FLuc modulator 19µM, NPC1 promoter act inconclusive (no result: SMN2 splice enh)
COc1ccc(Oc2nnc(C)c3ccccc23)cc1	ELG1 genotoxic inconclusive, Rab9 prom act 4µM, ELG1 DNA repair inconclusive, FLuc modulator 12µM, SMN2 splice enh inconclusive, NPC1 promoter act 2.5µM
CCOc1ccc2nc(NC(=O)c3ccc(OCC4CCCO4)cc3)sc2c1 (stereo unspecified)	ELG1 DNA repair inconclusive, FLuc modulator 2.69µM, SMN2 splice enh inconclusive
Cc1ccc(C(=O)COC(=O)CN2C(=O)C3C4C=CC(C4)C3C2=O)cc1C (stereo unspecified)	FLuc modulator inconclusive (no result: SMN2 splice enh)
OCCNc1c2ccccc2nc2ccccc12	ELG1 DNA repair 20.6µM (no result: SMN2 splice enh)
CCOc1cccc(C(=O)NC(=S)Nc2ccccc2)c1	ELG1 genotoxic inconclusive, Rab9 prom act inconclusive, ELG1 DNA repair inconclusive, FLuc modulator 6.7µM, SMN2 splice enh 11µM, NPC1 promoter act inconclusive
COc1ccc(CCNc2ncnc3c2c(C)c(C)n3CCCN(C)C)cc1OC	none (no result: SMN2 splice enh)
CC1(C)Cc2nc3nc(SCC(=O)NCc4ccccc4)n(-c4ccccc4)c(=O)c3cc2CO1	ELG1 DNA repair inconclusive
Cc1ccsc1/C=N/Nc1ccc(F)cc1F	ELG1 genotoxic inconclusive, Rab9 prom act 2.2µM, ELG1 DNA repair inconclusive, FLuc modulator 12µM, NPC1 promoter act inconclusive (no result: SMN2 splice enh)
CCCn1nc(C(=O)Nc2ccc3nc(N4CCOCC4)sc3c2)ccc1=O	ELG1 DNA repair 16µM (no result: SMN2 splice enh)
CCC(=O)N1CCc2cc(Br)cc(S(=O)(=O)CCC(=O)NCc3cccc(OC)c3)c21	none (no result: ELG1 genotoxic, Rab9 prom act, ELG1 DNA repair, NPC1 promoter act)
Cc1cc2nc(-c3ccc[nH]c3=O)[nH]c2cc1C	ELG1 genotoxic inconclusive, Rab9 prom act 0.5µM, ELG1 DNA repair inconclusive, FLuc modulator 0.34µM, NPC1 promoter act inconclusive (no result: SMN2 splice enh)
COc1ccc(NC(=O)c2ccc3c(c2)N(Cc2cccc(Cl)c2)C(=O)c2ccccc2S3(=O)=O)cc1Cl	none (no result: ELG1 genotoxic, Rab9 prom act, ELG1 DNA repair, NPC1 promoter act)
O=C(Nc1cc(Cl)ccc1Cl)c1cc2nc(-c3ccc4c(c3)OCO4)cc(C(F)(F)F)n2n1	none (no result: ELG1 genotoxic, Rab9 prom act, ELG1 DNA repair, NPC1 promoter act)
CNC(=O)c1ccsc1NC(=O)C1CCN(S(=O)(=O)c2ccc(Cl)s2)CC1	ELG1 DNA repair 18µM (no result: SMN2 splice enh)
COc1cn(-c2ccccc2)nc1C(=O)Nc1ccccc1	Rab9 prom act inconclusive, ELG1 DNA repair inconclusive, FLuc modulator 13µM, NPC1 promoter act inconclusive (no result: SMN2 splice enh)
Cc1ccc2nc(-c3ccc(NC(=O)CN4CCN(C(=O)c5ccco5)CC4)cc3)sc2c1	ELG1 genotoxic inconclusive, Rab9 prom act inconclusive, ELG1 DNA repair inconclusive, FLuc modulator 4.78µM, SMN2 splice enh inconclusive, NPC1 promoter act inconclusive
O=C(c1cccc(Cl)c1)N1CCCc2ccccc21	none (no result: SMN2 splice enh)
CC(C)(C)c1cc(CP(=O)(c2ccccc2)c2ccccc2)cc(C(C)(C)C)c1O	none (no result: SMN2 splice enh)
Cc1ccc(NC(=O)c2c(C)cc(C)nc2SCC(=O)Nc2ccc(Br)cc2)cc1	none (no result: ELG1 genotoxic, Rab9 prom act, ELG1 DNA repair, SMN2 splice enh, NPC1 promoter act)
[N-]=[N+]=NC1CC(CO)OC1n1ccc(=O)[nH]c1=O (stereo unspecified)	none (no result: SMN2 splice enh)
Cc1nc2nc(NC(=O)c3ccco3)nn2c(C)c1Cl	ELG1 genotoxic 18µM, Rab9 prom act 3.2µM, ELG1 DNA repair inconclusive, FLuc modulator inconclusive, NPC1 promoter act 3.5µM (no result: SMN2 splice enh)
CCOc1ccc(S(=O)(=O)NCC(c2cccs2)S(=O)(=O)c2ccc(C)cc2)cc1 (stereo unspecified)	none (no result: ELG1 genotoxic, Rab9 prom act, ELG1 DNA repair, SMN2 splice enh, NPC1 promoter act)
O=C(Nc1cccc([N+](=O)[O-])c1)Nc1ccc2c(c1)OCCO2	ELG1 genotoxic inconclusive, Rab9 prom act 1.8µM, ELG1 DNA repair inconclusive, FLuc modulator 2.7µM, SMN2 splice enh 11µM, NPC1 promoter act inconclusive
COc1ccccc1NC(=O)Nc1nc2ccc(S(N)(=O)=O)cc2s1	ELG1 genotoxic inconclusive, Rab9 prom act 3.98µM, ELG1 DNA repair inconclusive, FLuc modulator inconclusive, NPC1 promoter act inconclusive (no result: SMN2 splice enh)
OCC1(CCOc2ccccc2)CCN(Cc2ccc(OC(F)F)cc2)CC1	ELG1 DNA repair inconclusive (no result: SMN2 splice enh)
O=C(C1CCN(c2nnc(-n3cccc3)s2)CC1)N1CCN(Cc2ccc3c(c2)OCO3)CC1	ELG1 DNA repair inconclusive
Nc1nnc(Cc2ccc(Cl)c(Cl)c2)s1	none
O=C1COc2ccc(OCc3ccc(F)cc3)cc21	ELG1 genotoxic inconclusive, Rab9 prom act 1.12µM, ELG1 DNA repair inconclusive, FLuc modulator 4.26µM, SMN2 splice enh 11.2µM, NPC1 promoter act 1.41µM
Cc1ccc(OCC(=O)N/N=C\c2cccs2)c([N+](=O)[O-])c1	ELG1 DNA repair inconclusive, FLuc modulator 12µM
COC(=O)c1ccc(C(=O)NC2CCCc3c2cnn3-c2cc(F)cc(F)c2)nc1 (stereo unspecified)	ELG1 DNA repair 21µM (no result: SMN2 splice enh)
CCOc1ccc(CCNC(=O)CCc2nc(-c3ccc(OC)cc3)no2)cc1OCC	none
